Assay outcomes as filed in PubChem BioAssay.
Compounds with a hit are over-represented: about 3.1% of the library has one in this group of screens.
BioA inh: inhibitors of Mycobacterium tuberculosis BioA enzyme | purified M. tuberculosis BioA enzyme, plate reader | inhibition, % at 9.99 µM | hit rate 0.096% among 360,000 | AID 602481; in the data active = inhibition above about 40%; inconclusive = no clear call, values can overlap the other calls
GDH-TPI counter: GDH-TPI coupled enzyme inhibition counter-screen | GDH-TPI coupled enzyme counterscreen, NADH absorbance | inhibition, % at 4.8 µM | hit rate 1.2% among 360,000 | AID 588335; in the data active = inhibition above about 30%;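 note: 0% = DMSO wells and 100% = wells lacking the enzyme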
Mtb FBA inh: inhibitors of M. tuberculosis fructose-bisphosphate aldolase | purified M. tuberculosis FBA, fluorescence read-out | inhibition, % at 1 µM | hit rate 2.3% among 360,000 | AID 588726; in the data active = inhibition above about 27%;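 note: 0% = vehicle and 100% = reference inhibitor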
Target sequence (P9WQA3 whole entry, looked up): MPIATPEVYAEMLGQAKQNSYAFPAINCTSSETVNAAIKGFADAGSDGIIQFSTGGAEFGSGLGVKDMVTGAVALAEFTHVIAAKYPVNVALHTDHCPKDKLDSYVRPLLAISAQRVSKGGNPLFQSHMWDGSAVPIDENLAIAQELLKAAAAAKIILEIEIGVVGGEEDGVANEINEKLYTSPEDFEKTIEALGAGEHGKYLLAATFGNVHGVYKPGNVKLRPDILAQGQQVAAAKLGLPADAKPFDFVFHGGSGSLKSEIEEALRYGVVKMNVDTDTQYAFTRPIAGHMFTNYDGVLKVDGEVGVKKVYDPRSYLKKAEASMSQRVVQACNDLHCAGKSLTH
FadD28 binding: blocks FadD28 binding to the bisubstrate probe; fluorescence polarization; inhibition, % at 12.5 µM; hit rate 0.22% among 360,000; AID 588549; in the data active = inhibition above about 8.5%, passing the limit was not always enough; inconclusive = no clear call, values can overlap the other calls
3CLpro inhibitor: SARS-CoV 3CLpro protease inhibition; P0C6X7; recombinant SARS-CoV 3CLpro, quenched FRET peptide cleavage; inhibition, % at 6 µM; hit rate 0.14% among 290,000; in the data active = inhibition above about 12%
* hit, by the source's call; ? = inconclusive; . = no result given; + = active, no number.

SMILES	BioA inh	GDH-TPI counter	Mtb FBA inh	FadD28 binding	3CLpro inhibitor
CCOCCCn1c(=NC(=O)c2cccs2)c(C#N)cc2c(=O)n3ccccc3nc21	-2	10	+	-3	3
C[C@@H]1CN([C@H](C)CO)C(=O)Cc2cc(NS(=O)(=O)c3cn(C)cn3)ccc2O[C@@H]1CN(C)S(C)(=O)=O	0	.	.	.	.
NC(=O)c1ccc(Oc2ncc(C(F)(F)F)cc2Cl)cc1	.	0	1	-3	-2
CCCC#Cc1ccc2c(c1)O[C@@H](CN(C)C(=O)Nc1ccc(OC)cc1)[C@@H](C)CN([C@@H](C)CO)S2(=O)=O	1	.	.	.	.
O=C1c2ccc(Oc3ccc4c(c3)C(=O)N(CCCCO)C4=O)cc2C(=O)N1CCCCO	.	1	5	-2	1
CN(C)CC#Cc1cccc(-c2nc(C(=O)N3CCN(C)CC3)cc3c2[C@@H](CCO)N(S(=O)C(C)(C)C)C3)c1 (some centres not stated)	-1	.	.	.	.
O=C(NN1CCOCC1)c1cc(-c2ccccc2)nc2ccccc12	-1	8	0	-2	-1
CS(=O)(=O)c1ccc2nc(NC(=O)c3ccc(NS(=O)(=O)c4cccc([N+](=O)[O-])c4)cc3)sc2c1	.	89*	0	2	3
COc1ccc2c(Cl)c(C(=O)NCCc3ccc(S(N)(=O)=O)cc3)sc2c1	-1	16	1	-1	-2
O=C(C[C@H]1CC[C@H](NC(=O)C2CC2)[C@H](CO)O1)NCc1ccccc1Cl	1	.	.	.	.
CCOC(=O)C1CCCN(c2oc(-c3ccc(OC)cc3)nc2C#N)C1 (configuration not stated)	1	-2	132*	-3	6
Nc1nc(SCC(=O)N2N=C3/C(=C/c4ccco4)CCCC3C2c2ccco2)n[nH]1 (configuration not stated)	0	35*	4	-4	3
CC(C)Oc1ccc(CNC(=O)c2ccc3c(c2)N(C)CCS3)cc1	0	4	140*	2	1
COc1cc(/C=C2\NC(=S)N(C)C2=O)ccc1O	.	12	-17	-3	4
CCc1noc(C)c1C(=O)N1CCN(S(=O)(=O)c2ccc(C(C)C)cc2)CC1	1	7	-1	-1	.
O=C(NCC[C@@H]1CC[C@H](NC(=O)C2CCCC2)[C@@H](CO)O1)c1ccc(F)cc1	0	.	.	.	.
Cn1cncc1C#Cc1ccc2c(=O)c3ccccc3oc2c1	0	41*	3	-2	.
Cc1noc(C)c1NC(=O)N(C)C[C@@H]1OCCCC[C@@H](C)Oc2ccc(NC(=O)NC3CCCCC3)cc2C(=O)N([C@H](C)CO)C[C@H]1C	1	.	.	.	.
COc1cc2sc3cc(NCCCN4CCOCC4)ccc3c(=O)c2cc1OC	0	24	34*	-21	.
COC(=O)C1=CN(C)C=C(C(=O)OC)C1c1ccc(O)c(OC)c1	0	-6	2	1	-2
O=C(Nn1c(O)c(C=C2N=c3ccccc3=N2)sc1=S)c1ccccc1	-1	24	-10	15*	1
CCOc1ccc(C(=O)Nc2nnc(SCC(=O)NCC3CCCO3)s2)cc1 (configuration not stated)	-2	38*	1	0	1
O=C1N/C(=C\c2ccc(O)cc2)C(O)=C1C=NCc1ccccc1	-2	37*	-4	-2	-2
Cc1oc2c(c(C)cc3oc(=O)c(CC(=O)NCC(=O)NCC(=O)NCC(C)O)c(C)c32)c1C (configuration not stated)	-1	-1	24	0	1
COc1ccc2[nH]c(C(=O)N/N=C/c3ccccc3OC)cc2c1	2	38*	5	-2	-2
SMILES	BioA inh	GDH-TPI counter	Mtb FBA inh	FadD28 binding	3CLpro inhibitor
CN1CCSc2ccc(C(=O)NCc3ccccc3F)cc21	0	4	137*	-2	-7
Cc1nc(Cl)cc(N/N=C/c2ccc(O)cc2O)n1	-1	59*	1	0	2
Cc1noc(/C=C/c2ccccn2)c1[N+](=O)[O-]	-1	36*	-3	-3	-3
O=C(CNC(=O)c1ccc(F)cc1)N/N=C/c1ccc(O)c([N+](=O)[O-])c1	.	37*	-3	0	1
O=C(Nc1ccc2c(c1)OCCO2)N1CCN(c2ccccc2)CC1	16	-2	3	2	1
COCCNC(=O)/C(C#N)=C/c1c(N2CCN(c3ccccc3)CC2)nc2ccccn2c1=O	1	12	16	-2	0
C[C@H]1CN([C@@H](C)CO)C(=O)c2cc(Br)cnc2O[C@H]1CN(C)C(=O)C1CCOCC1	-1	.	.	.	.
O=C1NC(=O)N(Cc2ccc(F)cc2)C(=O)/C1=C\c1ccc([N+](=O)[O-])s1	1	30	-3	28*	4
